Test results: PubChem BioAssay (NCATS)
Inconclusive results are not listed. Calls of active or inactive are those of the source. Calls come from the whole dose curve.

Test: S16 Schwann cell PMP22 intronic element beta-lactamase assay (AID 624044);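 note: 0% = DMSO and -100% = potassium clavulanate positive control; nearly all actives have a fitted effect of over 15% in size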
Details: S16 rat Schwann cells, PMP22 element beta-lactamase FRET, 24 h; ratio activity, negative = inhibition: at 38.3 µM (top of the series) unless noted
In short: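 Beta-lactamase reporter under a PMP22 intronic regulatory element in stable S16 rat Schwann cells; 24 h compound exposure. 460 nm blue signal normalized between DMSO (0%) and potassium clavulanate, with 535 nm FRET tracking viability; curves classed by r2 and response.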

Row | SMILES | ratio activity, negative = inhibition
1 | CCCCCCCCCCCCCCCCCCCCCC(=O)Nc1ccn([C@@H]2O[C@H](CO)[C@@H](O)[C@@H]2O)c(=O)n1 | -0.57% (inactive)
2 | Cc1cccc(C)c1NC(=O)NC1=CCCN1C | 3.11% (inactive)
3 | FC(F)(F)COCC(F)(F)F | -0.887% (inactive)
4 | O=C1c2ccccc2CN2C(=O)c3ccccc3CN12 | 0.507% (inactive)
5 | N=C(N)n1cccn1 | -0.887% (inactive)
6 | CC(C)(COP(=O)(O)OP(=O)(O)OC[C@H]1O[C@@H](n2cnc3c(N)ncnc32)[C@H](O)[C@@H]1OP(=O)(O)O)C(O)C(=O)NCCC(=O)NCCS (some centres undefined) | 1.27% (inactive)
7 | O=P(O)(O)OC[C@H](O)CO | 2.95% (inactive)
8 | CCCCCCOC(=O)c1cccnc1 | 2.38% (inactive)
9 | CCCc1nc(C(C)(C)O)c(C(=O)OCc2oc(=O)oc2C)n1Cc1ccc(-c2ccccc2-c2nn[nH]n2)cc1 | 0.293% (inactive)
